A selection: hits, their analogues and other compounds. The true share with any hit is near 0.5%.
phage Ecoli inh – E. coli growth loss with phage present. growth absorbance. inhibition, % at 11.9 µM. actives 0.26% (n = 360,000). AID 651602; in the data active = inhibition above about 11%
E coli growth-1 – bacterial growth inhibition, counter-screen for AddAB inhibitors; E. coli V3065 growth, OD600 absorbance, 18 h; inhibition, % at 11.9 µM; actives 0.27% (n = 330,000); AID 449728;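 active = inhibition above the campaign's mean inhibition across all tested compounds plus 3 SD, cut at about 9.9% in these data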;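 also: uninfected addAB+ strain grown without phage in ampicillin broth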
Tat export inh – inhibitors of E. coli Tat protein transport. E. coli MC4100 TorA-mCherry Tat export, fluorescence. actives 0.036% (n = 340,000). inhibition, % at 10 µM;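 active = mean replicate inhibition at least 50% and at least half of replicates individually reaching 50%; inconclusive = only one of the two criteria met; inactive = neither criterion met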;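 also: exported cargo escapes ClpAP degradation while cytoplasmic cargo is degraded and loses fluorescence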
AddAB inh – less growth of phage-infected E. coli with AddAB; actives 0.29% (n = 330,000); inhibition, % at 11.9 µM; E. coli expressing H. pylori AddAB, absorbance growth; in the data active = inhibition above about 12%
E coli growth-2 – E. coli growth inhibition; actives 0.21% (n = 330,000); Escherichia coli growth, OD600, 23 h; hits give low values; OD600 absorbance (concentration not given with the values);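 active = OD600 absorbance below the run mean of sample wells minus 3.6 SD, in any replicate, cut at about 0.56 in these data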
AddAB confirm – growth loss of T4-infected E. coli expressing H. pylori AddAB, confirmed | E. coli V3065 expressing H. pylori AddAB, T4 phage, OD; T4 phage with gene 2 nonsense mutations | inhibition, % at 11.9 µM | actives 64% (n = 880) | AID 488942 | shares compounds with AddAB inh;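 active = mean inhibition above a set limit taken from the earlier primary screen, cut at about 13% in these data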;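 also: higher means less bacterial growth since AddAB block lets phage replicate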
RecBCD counter – AddAB counter-screen: growth loss of RecBCD+ E. coli infected with mutant T4 phage; inhibition, % at 11.9 µM; shares compounds with AddAB inh; actives 73% (n = 880); E. coli V66 + mutant T4 phage, OD growth;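 active = mean inhibition above the mean of solvent-only control wells plus 3 SD, cut at about 4% in these data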;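 also: optical density read after an 18 h incubation at 37 °C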
bact viab count – counter-screen: bacterial growth inhibition; inhibition, % at 11.9 µM; actives 35% (n = 880); shares compounds with AddAB inh; bacterial viability, absorbance (AddAB counterscreen); in the data active = inhibition above about 25%
Each line names hits and unclear results; the compound was inactive in the other large screens (follow-up assays come after a bar, where shown).

CCOC(=O)N1CCN(C(=O)CCCn2c(=S)[nH]c3ccsc3c2=O)CC1	E coli growth-1 24, AddAB inh 25 | AddAB confirm inactive | RecBCD counter inactive | bact viab count inactive
O=C(O)[C@H](O)[C@@H](O)C(=O)O	AddAB inh 25 | AddAB confirm inactive | RecBCD counter inactive | bact viab count inactive
CCc1ccc(S(=O)(=O)NN=Cc2ccc([N+](=O)[O-])o2)cc1	none (no result: phage Ecoli inh, E coli growth-1, Tat export inh, AddAB inh)
COc1ccc(CNC(=O)C2CCN(S(=O)(=O)c3cccc4cccnc34)CC2)cc1	AddAB inh 13.5 | AddAB confirm inactive | RecBCD counter inactive | bact viab count inactive
C#CCOCCOCCOCCNc1nc(N2CCN(C(=O)C(CCCCN)n3cc(CN)nn3)CC2)nc(N2CCN(C(=O)C(CCCCN)n3cc(CN)nn3)CC2)n1 (stereo not drawn)	none (no result: phage Ecoli inh, E coli growth-1, Tat export inh, AddAB inh)
O=C1c2c(O)ccc(O)c2C(=O)c2c(NCCNCCO)ccc(NCCNCCO)c21	E coli growth-1 32, AddAB inh 31 | AddAB confirm 52 | RecBCD counter inactive | bact viab count 51
CCCCCCCC(=O)N1CCN(c2cc3c(cc2F)c(=O)c(C(=O)O)cn3CC)CC1	E coli growth-2 0.097 (no result: E coli growth-1, AddAB inh)
C[C@H]1c2cccc(O)c2C(O)=C2C(=O)[C@]3(O)C(O)=C(C(N)=O)C(=O)[C@@H](N(C)C)[C@@H]3[C@@H](O)[C@@H]21	E coli growth-1 100, Tat export inh 147, AddAB inh 98 (no result: phage Ecoli inh, E coli growth-2) | AddAB confirm 101 | RecBCD counter 100 | bact viab count 101
Nc1c(S(=O)(=O)c2cccc(Cl)c2)c2nc3ccccc3nc2n1/N=C/c1ccc(O)c(O)c1	E coli growth-1 13, AddAB inh 15 (no result: phage Ecoli inh, Tat export inh, E coli growth-2) | AddAB confirm 13 | RecBCD counter 13 | bact viab count inactive
CN1CC(=O)N2C(Cc3c([nH]c4ccccc34)C2c2ccc3c(c2)OCO3)C1=O (stereo not drawn)	none (no result: phage Ecoli inh, E coli growth-1, Tat export inh, AddAB inh)
Cc1ccc(/C=C/C(=O)c2ccccc(=O)c2O)cc1C	AddAB inh 13 | AddAB confirm inactive | RecBCD counter 6.1 | bact viab count inactive
Nc1c(S(=O)(=O)c2ccccc2)c2nc3ccccc3nc2n1N=Cc1cccc(O)c1	none (no result: phage Ecoli inh, E coli growth-1, Tat export inh, AddAB inh)
CCOC(=O)CC1c2ccc(C(F)(F)F)cc2S(=O)(=O)N1c1cccc(OC)c1 (stereo not drawn)	none (no result: phage Ecoli inh, E coli growth-1, Tat export inh, AddAB inh)
O=C(O)c1nnn(-c2cc(C(F)(F)F)cc(C(F)(F)F)c2)c1-c1ccccc1	AddAB inh 19 | AddAB confirm inactive | RecBCD counter inactive | bact viab count inactive
S=C(NCCNCc1ccccc1)NC1CCCCC1	E coli growth-1 98, AddAB inh 98 (no result: phage Ecoli inh, Tat export inh, E coli growth-2)
O=c1[nH]sc2ccccc12	E coli growth-2 0.0655 (no result: E coli growth-1, AddAB inh)
O=C(Nc1ccc(Cl)cc1)Nc1ccc(S(=O)(=O)Nc2ncccn2)cc1	none
O=C(O)COc1ccccc1C(Nc1cccnc1)c1cc(Cl)c2cccnc2c1O (stereo not drawn)	none (no result: phage Ecoli inh, E coli growth-1, AddAB inh)
CCOC(=O)c1ccc(NC(=O)CSc2ccc(-c3cccnc3)nn2)cc1	AddAB inh 16 (no result: E coli growth-2) | AddAB confirm inactive | RecBCD counter 4.1 | bact viab count inactive
Cn1nc(-c2ccccn2)nc2c(=O)n(C)c(=O)nc1-2	none
COc1ccc(NC(=O)CSc2ccc(-c3cccnc3)nn2)cc1	none
O=C(Cc1csc(N2CCOCC2)n1)NN=Cc1ccc(F)cc1	none (no result: phage Ecoli inh, E coli growth-1, Tat export inh, AddAB inh)
CCCCNC(=S)Nc1ccc(C(F)(F)F)cc1	E coli growth-1 11
Cc1ncc(CO)c(C=NNC(=S)Nc2ccc(F)cc2)c1O	none (no result: phage Ecoli inh, E coli growth-1, Tat export inh, AddAB inh)
Cc1cc(Cl)c2ccc3ccccc3c2n1	none
CC=C1COC(C(=O)NCc2cccc(OC)c2OC)(C(F)(F)F)C=C1C=C1CCCCC1 (stereo not drawn)	none (no result: phage Ecoli inh, E coli growth-1, Tat export inh, AddAB inh)
COc1ccccc1NC(=O)c1ccc([N+](=O)[O-])o1	E coli growth-1 24, AddAB inh 30, E coli growth-2 0.49 (no result: Tat export inh) | AddAB confirm 98 | RecBCD counter 13 | bact viab count 43
Nc1c(Cl)ncnc1N/N=C/c1cccnc1	none (no result: E coli growth-2)
O=C(Nc1ccc(Cc2ccncc2)cc1)c1ccc([N+](=O)[O-])o1	E coli growth-1 13
Cc1cccc(C(=O)OC2C(C)NS(=O)(=O)C3CC4C=C[C@]23O4)c1 (stereo partly drawn)	none (no result: phage Ecoli inh, E coli growth-1, Tat export inh, AddAB inh)
CC(=O)NCc1ccc(C(=O)CCl)cc1	E coli growth-2 0.51
CC(=O)Nc1ccc(C)cc1	none
CC(C)CC(=O)NC(c1cccs1)c1ccc2cccnc2c1O (stereo not drawn)	E coli growth-1 35, AddAB inh 26 (no result: phage Ecoli inh) | AddAB confirm 26 | RecBCD counter 23 | bact viab count inactive
CCCCCCn1cc(C(=O)O)c(=O)c2cc(F)c(N3CCN(C)CC3)cc21	none (no result: phage Ecoli inh)
Cc1cccc(NC(=O)NNC(=O)c2ccc3ccccc3c2O)c1	none (no result: E coli growth-1, AddAB inh)
O=C1NC(Cc2ccccc2)C(=O)N2C1C[C@]1(Br)c3ccccc3N(S(=O)(=O)c3ccc(F)cc3)C21 (stereo partly drawn)	none (no result: phage Ecoli inh, E coli growth-1, Tat export inh, AddAB inh)
NC(=O)C1CCNc2c(I)cc([N+](=O)[O-])cc2C(=O)NC(CCC(=O)O)C(=O)NC(CO)C(=O)N1 (stereo not drawn)	none (no result: phage Ecoli inh, E coli growth-1, Tat export inh, AddAB inh)
COc1cc2c(cc1OC)-c1nnc(C)n1C1(CCCC1)C2	E coli growth-1 11, AddAB inh 24 | AddAB confirm inactive | RecBCD counter inactive | bact viab count inactive
O=C(/C=C/Nc1ccccc1)c1ccc(Cl)cc1Cl	none
CCCCn1c(=O)[nH]c2ccccc21	AddAB inh 14 | AddAB confirm inactive | RecBCD counter inactive | bact viab count inactive
